We go through 39 molecules from PubChem BioAssay (NCI).

This is part of a sample that, as a whole, favours compounds with a hit. Of some 83,000 tested, about 20% had one in any assay.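 96-well plates, one dose, 48 hours. Percent growth reported; active if below 10.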 Calls of active or inactive are those of the source.

One test relates to MCF7 breast. As to the kind of experiment: NCI-60 one-dose screen, 48 h (100 = growth as untreated, 0 = no growth, -100 = all killed). The settings on record: 10 µM unless noted.
For the molecule `CC12CCCC(CC(=O)c3[nH]c4ccccc4c31)C2` (stereo unspecified), the growth was 21.1% (inactive).

As for `CC(C)(C)N1CCC1C(N)=O` (stereo unspecified), the growth was 104% (inactive).

Consider `C=C1CCC2C(C)(CO)C(O)CCC2(C)C1C/C=C1/C(=O)OCC1Oc1ccccc1C` (stereo unspecified), for which the growth was 29.5% (inactive).

In the case of `COc1ccc(NC(=O)CSc2nc(-c3ccc(OC)c(OC)c3)cc(-c3cc(OC)c(OC)c(OC)c3)n2)cc1`, the growth was 94% (inactive).

Turning to `CCCOC(=O)n1cccc1`, the growth was 95% (inactive).

As to `COc1cc(Cn2cc3c(c2)-c2oncc2CC3)cc(OC)c1OC`, the growth is 13.2% (inactive).

As to `O=C(O)Cc1cccc(=O)c(O)c1C(=O)O`, the growth was 100% (inactive).

For the molecule `NNc1cccc(/C=C/c2ccccc2)cc1=O`, the growth was 36.1% (inactive).

As for `S=C1CC(=S)NC(=S)N1`, the growth was 94.1% (inactive).

In the case of `COc1cc(C2CC(c3ccc4c(c3)OCO4)=NN2C(C)=O)cc(OC)c1OC` (stereo unspecified), the growth was 17.4% (inactive).

As to `Nc1nc(=O)c2ccccc2s1`, the growth was 103% (inactive).

With `Oc1ccc2cc(Br)ccc2c1-c1c(O)ccc2cc(Br)ccc12`, the growth was 37.1% (inactive).

Take `CCOC(=O)C1CCNC(=O)C1=O` (stereo unspecified): the growth is 107% (inactive).

As for `Nc1nc(-c2ccccc2)c(CCCOc2ccc(NC(=O)CBr)cc2)c(=O)[nH]1`, the growth is 78.8% (inactive).

With `Cc1ccc2nc(Cl)cc(=O)n2c1`, the growth is 107% (inactive).

Regarding `CC(C)OC(=O)N1CCOCC1`, the growth was 100% (inactive).

In the case of `CN(C)c1ncnc2c1ccn2C1OC(CO)C(O)C1O` (stereo unspecified), the growth is -7.76% (active).

With `O=S(=O)(CC(O)(c1ccccc1)c1ccccc1)CC(O)(c1ccccc1)c1ccccc1`, the growth is 80.9% (inactive).

For the molecule `O=[N+]([O-])c1ccc(/C=C/C2(CCl)OCCO2)cc1`, the growth is 106% (inactive).

As for `COc1cc(/C=C/C(=O)N2CCN(C(=O)/C=C/c3cc(OC)c(OC)c(OC)c3)CC2)cc(OC)c1OC`, the growth was 113% (inactive).

Take `CN(C)c1nc2c(N)ncnc2n1C1OC(CO)C(O)C1O` (stereo unspecified): the growth is 99.4% (inactive).

Consider `CN(C)CCCC(C#N)c1ccccc1` (stereo unspecified), for which the growth was 100% (inactive).

As to `COc1cc(C2CC(c3ccc4c(c3)OCO4)=NN2C=O)cc(OC)c1OC` (stereo unspecified), the growth was 16.8% (inactive).

Take `O=C(NNC(=O)N1c2ccccc2C=Cc2ccccc21)c1ccc2ccccc2c1`: the growth was 86% (inactive).

For `Cn1c(=O)c2[nH]c(C3CC=CCC3)nc2n(C)c1=O` (stereo unspecified), the growth is 102% (inactive).

Consider `NC(=S)N/N=C1\CCCC(C(F)(F)F)C1` (stereo unspecified), for which the growth was 27.3% (inactive).

For `O=c1cc(Cc2ccc([N+](=O)[O-])cc2)[nH]c(=O)[nH]1`, the growth was 106% (inactive).

As for `COc1ccc(C2=CC(c3cc(OC)c(OC)c(OC)c3)NC(=O)N2)cc1OC` (stereo unspecified), the growth was 15% (inactive).

Regarding `O=[N+]([O-])c1cc(S(=O)(=O)Oc2ccccc2)ccc1Cl`, the growth is -64.3% (active).

Regarding `CCN(CC)CCC(CNc1ccnc2cc(Cl)ccc12)c1ccc(Cl)cc1` (stereo unspecified), the growth was -70.7% (active).

Take `CCC1=CCC[C@@]2(C)CCC[C@@]3(C)CCCC(C)(C)[C@]1([O-])[O+]32`: the growth was 98.8% (inactive).

Regarding `CCOC(=O)CC(=O)OC`, the growth was 91.5% (inactive).

As to `O=c1[nH]c(-c2ccccc2)nc(CN2CCCCC2)c1O`, the growth was 104% (inactive).

Take `CC(NNC(C)c1ccccc1)c1ccccc1` (stereo unspecified): the growth is 113% (inactive).

On to `N#C/C(=C1C=C/C(=N/O)C(Cl)=C/1)c1ccc(Cl)cc1`, for which the growth was 13.7% (inactive).

`CC(C)CC1NC(C)(C)CO1` (stereo unspecified): the growth is 104% (inactive).

On to `O=C1Nc2ccc3c(c2/C1=C\c1cc2c(cc1Br)OCO2)OCO3`, for which the growth was 4.51% (active).

A further test relates to HCT-116 colon. The test is described as above. The settings on record: 10 µM unless noted.
On to `CC12CCCC(CC(=O)c3[nH]c4ccccc4c31)C2` (stereo unspecified), for which the growth was 22.7% (inactive).

On to `CC(C)(C)N1CCC1C(N)=O` (stereo unspecified), for which the growth is 77.4% (inactive).

As for `C=C1CCC2C(C)(CO)C(O)CCC2(C)C1C/C=C1/C(=O)OCC1Oc1ccccc1C` (stereo unspecified), the growth is 71.4% (inactive).

As to `COc1ccc(NC(=O)CSc2nc(-c3ccc(OC)c(OC)c3)cc(-c3cc(OC)c(OC)c(OC)c3)n2)cc1`, the growth is 90.3% (inactive).

As for `CCCOC(=O)n1cccc1`, the growth was 103% (inactive).

For `COc1cc(Cn2cc3c(c2)-c2oncc2CC3)cc(OC)c1OC`, the growth is 8.52% (active).

For the molecule `O=C(O)Cc1cccc(=O)c(O)c1C(=O)O`, the growth is 102% (inactive).

Regarding `NNc1cccc(/C=C/c2ccccc2)cc1=O`, the growth is 33.8% (inactive).

As to `S=C1CC(=S)NC(=S)N1`, the growth is 105% (inactive).

With `COc1cc(C2CC(c3ccc4c(c3)OCO4)=NN2C(C)=O)cc(OC)c1OC` (stereo unspecified), the growth is 30.9% (inactive).

On to `Nc1nc(=O)c2ccccc2s1`, for which the growth was 107% (inactive).

As for `Oc1ccc2cc(Br)ccc2c1-c1c(O)ccc2cc(Br)ccc12`, the growth was 33.5% (inactive).

In the case of `CCOC(=O)C1CCNC(=O)C1=O` (stereo unspecified), the growth is 107% (inactive).

In the case of `CCCCCCCCCCCCCCCCNC(=O)OC(C)C`, the growth is 20.8% (inactive).

As for `Nc1nc(-c2ccccc2)c(CCCOc2ccc(NC(=O)CBr)cc2)c(=O)[nH]1`, the growth is 103% (inactive).

With `Cc1ccc2nc(Cl)cc(=O)n2c1`, the growth is 105% (inactive).

With `CC(C)OC(=O)N1CCOCC1`, the growth was 102% (inactive).

Regarding `CN(C)c1ncnc2c1ccn2C1OC(CO)C(O)C1O` (stereo unspecified), the growth was 37% (inactive).

Regarding `CC[N+](CC)=c1cc2oc3cc(N(C)C)ccc3nc-2cc1C`, the growth was 7.17% (active).

Consider `O=S(=O)(CC(O)(c1ccccc1)c1ccccc1)CC(O)(c1ccccc1)c1ccccc1`, for which the growth was 77.7% (inactive).

Regarding `O=[N+]([O-])c1ccc(/C=C/C2(CCl)OCCO2)cc1`, the growth is 61.3% (inactive).

As for `COc1cc(/C=C/C(=O)N2CCN(C(=O)/C=C/c3cc(OC)c(OC)c(OC)c3)CC2)cc(OC)c1OC`, the growth is 98.3% (inactive).

As to `CN(C)c1nc2c(N)ncnc2n1C1OC(CO)C(O)C1O` (stereo unspecified), the growth is 105% (inactive).

`CN(C)CCCC(C#N)c1ccccc1` (stereo unspecified): the growth is 107% (inactive).

Take `COc1cc(C2CC(c3ccc4c(c3)OCO4)=NN2C=O)cc(OC)c1OC` (stereo unspecified): the growth is 20.6% (inactive).

Take `O=C(NNC(=O)N1c2ccccc2C=Cc2ccccc21)c1ccc2ccccc2c1`: the growth is 103% (inactive).

Regarding `Cn1c(=O)c2[nH]c(C3CC=CCC3)nc2n(C)c1=O` (stereo unspecified), the growth was 106% (inactive).

Regarding `NC(=S)N/N=C1\CCCC(C(F)(F)F)C1` (stereo unspecified), the growth is 8.77% (active).

Take `O=c1cc(Cc2ccc([N+](=O)[O-])cc2)[nH]c(=O)[nH]1`: the growth was 103% (inactive).

`COc1ccc(C2=CC(c3cc(OC)c(OC)c(OC)c3)NC(=O)N2)cc1OC` (stereo unspecified): the growth was 13.4% (inactive).

In the case of `O=[N+]([O-])c1cc(S(=O)(=O)Oc2ccccc2)ccc1Cl`, the growth was -54.8% (active).

Consider `CCN(CC)CCC(CNc1ccnc2cc(Cl)ccc12)c1ccc(Cl)cc1` (stereo unspecified), for which the growth is -26.9% (active).

As for `CCC1=CCC[C@@]2(C)CCC[C@@]3(C)CCCC(C)(C)[C@]1([O-])[O+]32`, the growth was 102% (inactive).

Consider `CCOC(=O)CC(=O)OC`, for which the growth was 104% (inactive).

Take `O=c1[nH]c(-c2ccccc2)nc(CN2CCCCC2)c1O`: the growth is 105% (inactive).

Consider `CC(NNC(C)c1ccccc1)c1ccccc1` (stereo unspecified), for which the growth is 107% (inactive).

Regarding `N#C/C(=C1C=C/C(=N/O)C(Cl)=C/1)c1ccc(Cl)cc1`, the growth was 1.93% (active).

For the molecule `CC(C)CC1NC(C)(C)CO1` (stereo unspecified), the growth was 114% (inactive).

Take `O=C1Nc2ccc3c(c2/C1=C\c1cc2c(cc1Br)OCO2)OCO3`: the growth is -2.7% (active).
